Growth data for 40 compounds are collected here from PubChem BioAssay (NCI).

Compounds without any hit were thinned out: in the full panel of roughly 83,000, 20% have a hit.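 Interpretation: 100, growth as untreated; towards 0, rising growth inhibition; 0, no net growth; 0 to -100, cell death. Compounds scoring below 10 were considered active.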 The source made the active and inactive calls.

This experiment concerns TK-10 renal. As to the kind of experiment: NCI-60 one-dose screen, 48 h (100 = growth as untreated, 0 = no growth, -100 = all killed). The conditions noted are these: 10 µM unless noted. As for the experimental part: Growth inhibition of the TK-10 human tumor cell line is measured as a screen for anti-cancer activity. Cells are grown in 96 well plates and exposed to the test compound for 48 hours. Compounds are tested at a single concentration, which is 10^-5 M for most compounds. The reported endpoint is percent growth (GI% or GIPRCNT), where numbers from 0 - 100% represent growth inhibition, and numbers from -100% - 0 represent cell death. For example, a value of 40 represents 60% growth inhibition. A value of 0 means no net growth occurred over the course of the experiment. A value of -40 indicates 40% of cells at the beginning of the experiment died by the end of the experiment. A value of -100 means all cells are dead at the end of the experiment.
NCI-60 Human Tumor Cell Lines Screen was performed using the standard one-dose NCI protocol, which is described in more detail at https://dtp.cancer.gov/discovery_development/nci-60/default.htm.
Compounds with GIPRCNT values below 10 were considered active. Activity score was based on GIPRCNT using the following formula: […]
Score is 0 for GIPRCNT values of 100 or above, 50 for GIPRCNT values of 0, and 100 for GIPRCNT values of -100.
`COC(=O)C1=C(C(=O)ONCCN(C)C)C2C=CC1(C(Cc1ccccc1)Nc1ccc(F)cc1)O2` (stereo not given): the growth was 65.4% (inactive).

Regarding `CC[N+](CC)(CCCC(C)[N+]1(Cc2ccccc2)C(C)=CC=C1C)Cc1ccccc1` (stereo not given), the growth was 93.8% (inactive).

In the case of `O=C(N/N=C/c1cccnc1)c1ccccc1Nc1cccc(C(F)(F)F)c1`, the growth was 97.2% (inactive).

Take `C#Cc1cccc(NC(=O)Nc2cccc(N=C=S)c2)c1`: the growth was 119% [8.25 µM] (inactive).

On to `COc1cccc(CNCCN2C(=O)c3ccc4c5c(ccc(c35)C2=O)C(=O)N(CCNCc2cccc(OC)c2)C4=O)c1`, for which the growth is 99.6% (inactive).

For `Nc1nnc2cc(Cl)ccc2n1`, the growth is 136% (inactive).

For `CNC(=O)c1c(NC(=O)c2ccc(C(C)C)cc2)sc2c(CN(C)C)c(O)ccc12`, the growth was 86.8% (inactive).

For `N#Cc1c(NC(=O)c2cccc(Br)c2)sc2c1CCCC2`, the growth was 79.2% (inactive).

Turning to `Cc1ccc(/C=C/C(=O)c2ccc(N)cc2)c(C)c1`, the growth is 106% (inactive).

Consider `Cc1ccc(O)c(C(=O)O)c1`, for which the growth was 72.7% (inactive).

In the case of `O=C(Nc1nc(-c2ccc(Br)cc2)cs1)c1cc(-c2ccc(Br)cc2)nc2ccc(Cl)cc12`, the growth is 115% (inactive).

With `O=C(Nc1nc2ccc(S(=O)(=O)Nc3ccc(C4(C(F)(F)F)CC4)cc3)cc2[nH]1)c1cnccn1`, the growth is 65.9% (inactive).

For the compound `COc1ccc(-c2nc(N/N=C/c3cccc(Br)c3)nc(N3CCOCC3)c2C#N)cc1`, the growth was 90.8% (inactive).

On to `COc1cc(C(=O)c2cnc(-c3ccc4cc[nH]c4c3)[nH]2)cc(OC)c1OC`, for which the growth is 33.3% (inactive).

With `C=Cc1cc[n+](CCCCCCCCCCCC)cc1`, the growth is 137% (inactive).

For the compound `CC1CCN(C(=O)OCc2nc3nc(Cl)nc(N4CCOCC4)c3[nH]2)CC1`, the growth was -91.8% (active).

`Fc1ccc(C2CC(c3cccc(Nc4ccncc4)c3)=NN2c2ccccc2)cc1` (stereo not given): the growth was 80.3% (inactive).

For the compound `COc1ccc2nc(N=Nc3c(O)ccc4ccccc34)sc2c1`, the growth was 69.1% (inactive).

`CCCCCN1C=C/C(=C\C(=O)N(C)c2ccc(Br)cc2)c2ccccc21`: the growth was 102% (inactive).

With `CC(C)NC(=O)N1C(=O)CCC1NNC(=O)c1ccc([N+](=O)[O-])cc1` (stereo not given), the growth is 101% (inactive).

Regarding `CC(c1ccccc1)n1ccnc1CO` (stereo not given), the growth was 88.2% (inactive).

Take `CN1C(=O)N(C)C2NC(N/N=C/c3ccccc3)=NC21` (stereo not given): the growth is 100% (inactive).

As for `C=C1C(=O)O[C@H]2[C@H]1CC/C(COC(=O)CCCc1c[nH]c3ccccc13)=C\CC[C@@]1(C)O[C@@H]21`, the growth was 94.7% (inactive).

Turning to `CCCC/C(=N\N=C(N)N)c1ccc(F)cc1`, the growth is 50.7% (inactive).

With `CCCCCCCCCCCCCCCC(=O)OC[C@@]1(O)C[C@@]23CC[C@@H]4C(C)(C)[C@H](O)CC[C@@]4(C)[C@@H]2CC[C@H]1C3`, the growth was 101% (inactive).

For the compound `O=C1Nc2c(ccc(Cl)c2Cl)/C1=C/c1ccc([N+](=O)[O-])cc1`, the growth is 103% (inactive).

On to `C=C(C)[C@@H]1CC[C@]2(C=O)CC[C@]3(C)[C@H](CC[C@@H]4[C@@]5(C)CCCNC(C)(C)[C@@H]5CC[C@]43C)[C@@H]12`, for which the growth is 88.2% (inactive).

With `COc1cc2ncnc(Nc3ccc(C(=O)/C=C/c4ccc(C(F)(F)F)cc4F)cc3)c2cc1OC`, the growth is 110% (inactive).

As to `OC(c1ccccc1)c1ccccn1` (stereo not given), the growth is 99.3% (inactive).

Take `COc1ccc(C(=O)c2cc3c(N)c(C(=O)Nc4ccc(Br)cc4)sc3nc2C)cc1`: the growth is 98.8% (inactive).

As to `COc1cc(NCCCN(CC(C)C)C2CCCC2)c2ncccc2c1`, the growth was 93.6% (inactive).

For the compound `CC(C)C1C2=C(NCCN1C(=O)Cc1ccccc1)C(C)(C)N(Cc1ccccc1)C2=O` (stereo not given), the growth is 97.3% (inactive).

As for `CC(=O)N1N=C(c2cccc(Nc3ccncc3)c2)CC1c1ccccc1` (stereo not given), the growth was 99.5% (inactive).

`COc1cc(-c2nc3sccn3c2-c2ccnc(NCCNS(=O)(=O)c3ccc(F)cc3)n2)ccc1F`: the growth was 20.2% (inactive).

For the compound `COc1ccc(-c2nc(SCCC(C)C)nc(N/N=C(/C)c3ccc(C)cc3)c2C#N)cc1`, the growth was 107% (inactive).

Consider `CCCCCCCCCCCCCCCC(=O)OC[C@@]1(O)C[C@@]23CC[C@@H]4C(C)(C)CCC[C@@]4(C)[C@@H]2CC[C@H]1C3`, for which the growth is 100% (inactive).

In the case of `O=S(=O)(c1ccccc1)N1CCCc2ccccc21`, the growth was 94.5% (inactive).

For the compound `COc1ccc(/C=C(/c2ccccc2)[N+](=O)[O-])cc1`, the growth was -83.2% (active).

Turning to `Fc1ccc(-n2cc(COc3ncnc4sc5c(c34)CCCC5)nn2)cc1Cl`, the growth was 113% (inactive).

`S=c1[nH]cccc1-c1nnc2n1Nc1nc3ccc(Cl)cc3cc1CS2`: the growth is 111% (inactive).
